# Key:
# [1] = molecular target: T1, Inhibitor of nuclear factor kappa-B kinase subunit epsilon (Homo sapiens) (UniProt Q14164); details: at 1 µM;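 note: reported values are averaged percent inhibition figures against human IKKε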
# T1 sequence (whole entry): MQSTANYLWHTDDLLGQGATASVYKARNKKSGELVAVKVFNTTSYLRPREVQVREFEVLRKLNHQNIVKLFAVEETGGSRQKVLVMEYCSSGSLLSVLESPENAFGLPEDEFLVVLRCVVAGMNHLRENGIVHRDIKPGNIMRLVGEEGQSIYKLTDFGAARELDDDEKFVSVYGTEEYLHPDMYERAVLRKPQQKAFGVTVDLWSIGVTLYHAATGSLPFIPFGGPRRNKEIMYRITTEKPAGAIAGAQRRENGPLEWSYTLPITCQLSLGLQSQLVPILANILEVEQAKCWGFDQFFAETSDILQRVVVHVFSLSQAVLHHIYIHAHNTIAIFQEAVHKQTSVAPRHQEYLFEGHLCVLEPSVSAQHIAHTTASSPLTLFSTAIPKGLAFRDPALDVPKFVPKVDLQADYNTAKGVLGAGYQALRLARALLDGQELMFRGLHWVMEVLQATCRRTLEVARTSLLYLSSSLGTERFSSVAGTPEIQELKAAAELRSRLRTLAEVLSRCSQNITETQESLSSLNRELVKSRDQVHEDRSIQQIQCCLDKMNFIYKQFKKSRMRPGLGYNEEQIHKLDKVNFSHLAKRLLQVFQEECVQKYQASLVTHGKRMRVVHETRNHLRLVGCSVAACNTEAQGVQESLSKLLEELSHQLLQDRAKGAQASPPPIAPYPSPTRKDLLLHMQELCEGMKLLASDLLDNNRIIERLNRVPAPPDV
# [2] = molecular target: T2, Serine/threonine-protein kinase Nek1 (Homo sapiens) (UniProt Q96PY6); details: at 0.1 µM
# T2 sequence (whole entry): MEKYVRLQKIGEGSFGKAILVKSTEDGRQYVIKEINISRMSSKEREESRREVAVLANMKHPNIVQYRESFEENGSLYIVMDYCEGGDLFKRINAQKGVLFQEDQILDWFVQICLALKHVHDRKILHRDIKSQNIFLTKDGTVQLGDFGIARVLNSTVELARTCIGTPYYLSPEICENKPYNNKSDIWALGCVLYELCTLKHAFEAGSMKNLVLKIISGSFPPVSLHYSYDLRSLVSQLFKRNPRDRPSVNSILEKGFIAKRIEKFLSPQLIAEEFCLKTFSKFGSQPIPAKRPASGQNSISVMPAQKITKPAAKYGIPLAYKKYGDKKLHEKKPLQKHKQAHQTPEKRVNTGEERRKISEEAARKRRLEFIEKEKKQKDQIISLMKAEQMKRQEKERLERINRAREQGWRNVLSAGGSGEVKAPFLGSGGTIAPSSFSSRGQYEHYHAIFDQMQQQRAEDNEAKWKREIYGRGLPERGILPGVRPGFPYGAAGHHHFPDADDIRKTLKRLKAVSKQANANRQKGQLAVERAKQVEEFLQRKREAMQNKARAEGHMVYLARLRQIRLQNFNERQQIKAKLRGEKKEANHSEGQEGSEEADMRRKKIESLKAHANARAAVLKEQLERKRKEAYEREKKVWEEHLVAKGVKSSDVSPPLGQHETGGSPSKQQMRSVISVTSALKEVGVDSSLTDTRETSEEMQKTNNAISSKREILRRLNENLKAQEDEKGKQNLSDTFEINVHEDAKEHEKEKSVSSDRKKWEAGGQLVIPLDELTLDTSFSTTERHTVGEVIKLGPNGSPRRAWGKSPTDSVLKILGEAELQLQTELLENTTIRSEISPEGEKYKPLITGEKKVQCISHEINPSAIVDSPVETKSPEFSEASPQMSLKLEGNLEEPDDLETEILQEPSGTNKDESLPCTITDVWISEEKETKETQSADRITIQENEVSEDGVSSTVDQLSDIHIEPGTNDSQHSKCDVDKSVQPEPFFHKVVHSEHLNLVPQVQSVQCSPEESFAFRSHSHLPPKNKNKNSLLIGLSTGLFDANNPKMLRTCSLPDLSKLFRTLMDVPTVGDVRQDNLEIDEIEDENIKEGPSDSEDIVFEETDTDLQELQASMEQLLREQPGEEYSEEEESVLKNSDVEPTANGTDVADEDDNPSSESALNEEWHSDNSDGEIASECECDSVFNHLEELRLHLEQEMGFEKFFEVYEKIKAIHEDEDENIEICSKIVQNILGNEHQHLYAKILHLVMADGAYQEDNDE
# [3] = molecular target: T2, Serine/threonine-protein kinase Nek1 (Homo sapiens); details: at 1 µM
# [4] = molecular target: T3, Serine/threonine-protein kinase Nek2 (Homo sapiens) (UniProt P51955); details: at 0.1 µM
# T3 sequence (whole entry): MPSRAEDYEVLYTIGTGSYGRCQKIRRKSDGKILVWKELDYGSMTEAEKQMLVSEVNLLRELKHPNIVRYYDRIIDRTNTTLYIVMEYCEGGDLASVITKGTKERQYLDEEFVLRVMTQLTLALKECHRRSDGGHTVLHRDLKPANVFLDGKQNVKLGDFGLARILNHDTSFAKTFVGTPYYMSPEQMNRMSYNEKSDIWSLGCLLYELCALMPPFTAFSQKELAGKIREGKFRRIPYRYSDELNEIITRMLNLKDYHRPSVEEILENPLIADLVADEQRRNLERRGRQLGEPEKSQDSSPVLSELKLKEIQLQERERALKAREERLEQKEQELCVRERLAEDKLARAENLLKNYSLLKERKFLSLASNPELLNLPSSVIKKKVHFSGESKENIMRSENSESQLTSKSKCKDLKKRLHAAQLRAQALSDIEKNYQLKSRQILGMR
# [5] = molecular target: T3, Serine/threonine-protein kinase Nek2 (Homo sapiens); details: at 1 µM
# [6] = molecular target: Serine/threonine-protein kinase Nek6 (Homo sapiens) (UniProt Q9HC98); details: at 0.1 µM
# Sequence of Serine/threonine-protein kinase Nek6 (Homo sapiens) (Q9HC98 whole entry): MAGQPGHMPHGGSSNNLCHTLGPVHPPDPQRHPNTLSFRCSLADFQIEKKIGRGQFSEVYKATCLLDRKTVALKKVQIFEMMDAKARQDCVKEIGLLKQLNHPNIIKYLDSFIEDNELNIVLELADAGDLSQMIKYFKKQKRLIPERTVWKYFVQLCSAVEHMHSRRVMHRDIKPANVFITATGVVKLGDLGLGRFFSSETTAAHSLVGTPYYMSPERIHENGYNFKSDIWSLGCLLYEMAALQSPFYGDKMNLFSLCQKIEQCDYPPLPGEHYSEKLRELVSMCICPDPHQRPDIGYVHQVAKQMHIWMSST
# [7] = molecular target: Serine/threonine-protein kinase Nek6 (Homo sapiens) (UniProt Q9HC98); details: at 1 µM
# [8] = molecular target: Serine/threonine-protein kinase Nek7 (Homo sapiens) (UniProt Q8TDX7); details: at 0.1 µM
# Sequence of Serine/threonine-protein kinase Nek7 (Homo sapiens) (Q8TDX7 whole entry, looked up): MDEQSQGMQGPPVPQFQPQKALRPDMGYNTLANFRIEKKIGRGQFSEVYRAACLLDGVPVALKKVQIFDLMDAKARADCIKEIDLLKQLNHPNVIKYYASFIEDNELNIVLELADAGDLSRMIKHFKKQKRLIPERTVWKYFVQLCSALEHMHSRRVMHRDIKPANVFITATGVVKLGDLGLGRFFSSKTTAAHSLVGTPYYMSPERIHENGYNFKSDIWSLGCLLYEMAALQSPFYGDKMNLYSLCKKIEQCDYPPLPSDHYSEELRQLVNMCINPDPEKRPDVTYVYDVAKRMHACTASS
# [9] = molecular target: Serine/threonine-protein kinase Nek7 (Homo sapiens) (UniProt Q8TDX7); details: at 1 µM
# [10] = molecular target: T4, Serine/threonine-protein kinase Nek9 (Homo sapiens) (UniProt Q8TD19); details: at 0.1 µM
# T4 sequence (whole entry): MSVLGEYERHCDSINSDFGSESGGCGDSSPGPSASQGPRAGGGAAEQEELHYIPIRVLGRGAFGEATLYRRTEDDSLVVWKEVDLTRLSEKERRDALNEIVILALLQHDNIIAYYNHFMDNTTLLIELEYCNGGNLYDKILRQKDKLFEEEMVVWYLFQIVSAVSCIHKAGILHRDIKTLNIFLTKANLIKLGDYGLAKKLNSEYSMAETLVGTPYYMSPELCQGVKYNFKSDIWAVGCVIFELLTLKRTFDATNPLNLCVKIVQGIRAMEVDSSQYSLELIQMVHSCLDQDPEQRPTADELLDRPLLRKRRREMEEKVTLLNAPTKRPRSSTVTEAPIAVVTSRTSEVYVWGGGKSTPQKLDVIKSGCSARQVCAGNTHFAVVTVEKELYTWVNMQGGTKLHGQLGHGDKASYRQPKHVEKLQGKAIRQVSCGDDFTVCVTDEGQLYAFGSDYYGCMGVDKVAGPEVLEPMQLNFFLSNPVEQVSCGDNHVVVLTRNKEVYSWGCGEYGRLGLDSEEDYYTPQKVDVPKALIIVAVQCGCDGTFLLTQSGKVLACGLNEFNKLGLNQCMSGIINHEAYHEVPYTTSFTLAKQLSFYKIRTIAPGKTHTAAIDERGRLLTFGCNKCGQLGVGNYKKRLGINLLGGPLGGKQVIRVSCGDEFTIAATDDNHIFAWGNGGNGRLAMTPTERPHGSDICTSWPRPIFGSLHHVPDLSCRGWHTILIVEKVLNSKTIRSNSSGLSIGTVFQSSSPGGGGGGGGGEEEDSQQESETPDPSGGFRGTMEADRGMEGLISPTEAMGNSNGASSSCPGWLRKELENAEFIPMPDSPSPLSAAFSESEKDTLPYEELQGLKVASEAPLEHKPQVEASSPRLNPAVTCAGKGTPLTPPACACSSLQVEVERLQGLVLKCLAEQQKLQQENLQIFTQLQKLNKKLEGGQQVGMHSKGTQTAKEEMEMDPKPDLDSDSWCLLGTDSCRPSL
# [11] = molecular target: T4, Serine/threonine-protein kinase Nek9 (Homo sapiens); details: at 1 µM
# [12] = molecular target: Serine/threonine-protein kinase PLK1 (Homo sapiens) (UniProt P53350); details: at 0.1 µM
# Sequence of Serine/threonine-protein kinase PLK1 (Homo sapiens) (P53350 whole entry): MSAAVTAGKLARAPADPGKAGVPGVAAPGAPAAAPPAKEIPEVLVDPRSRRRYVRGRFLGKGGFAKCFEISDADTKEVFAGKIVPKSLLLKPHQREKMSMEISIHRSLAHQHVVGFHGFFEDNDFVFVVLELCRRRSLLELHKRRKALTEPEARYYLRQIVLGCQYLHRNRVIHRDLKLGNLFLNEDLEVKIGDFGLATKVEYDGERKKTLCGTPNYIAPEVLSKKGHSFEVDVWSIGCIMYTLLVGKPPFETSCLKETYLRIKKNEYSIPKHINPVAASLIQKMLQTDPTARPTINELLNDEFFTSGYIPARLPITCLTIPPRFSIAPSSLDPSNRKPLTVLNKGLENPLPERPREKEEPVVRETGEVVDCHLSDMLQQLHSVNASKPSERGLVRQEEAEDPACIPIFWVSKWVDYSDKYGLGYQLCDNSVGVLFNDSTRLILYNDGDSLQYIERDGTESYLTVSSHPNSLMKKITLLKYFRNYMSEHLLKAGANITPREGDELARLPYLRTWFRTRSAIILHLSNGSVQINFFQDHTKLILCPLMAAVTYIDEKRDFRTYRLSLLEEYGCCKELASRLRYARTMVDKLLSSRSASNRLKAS
# [13] = molecular target: Serine/threonine-protein kinase PLK1 (Homo sapiens) (UniProt P53350); details: at 1 µM
# [14] = molecular target: T5, Dual specificity protein kinase TTK (Homo sapiens) (UniProt P33981); details: at 0.1 µM
# T5 sequence (whole entry): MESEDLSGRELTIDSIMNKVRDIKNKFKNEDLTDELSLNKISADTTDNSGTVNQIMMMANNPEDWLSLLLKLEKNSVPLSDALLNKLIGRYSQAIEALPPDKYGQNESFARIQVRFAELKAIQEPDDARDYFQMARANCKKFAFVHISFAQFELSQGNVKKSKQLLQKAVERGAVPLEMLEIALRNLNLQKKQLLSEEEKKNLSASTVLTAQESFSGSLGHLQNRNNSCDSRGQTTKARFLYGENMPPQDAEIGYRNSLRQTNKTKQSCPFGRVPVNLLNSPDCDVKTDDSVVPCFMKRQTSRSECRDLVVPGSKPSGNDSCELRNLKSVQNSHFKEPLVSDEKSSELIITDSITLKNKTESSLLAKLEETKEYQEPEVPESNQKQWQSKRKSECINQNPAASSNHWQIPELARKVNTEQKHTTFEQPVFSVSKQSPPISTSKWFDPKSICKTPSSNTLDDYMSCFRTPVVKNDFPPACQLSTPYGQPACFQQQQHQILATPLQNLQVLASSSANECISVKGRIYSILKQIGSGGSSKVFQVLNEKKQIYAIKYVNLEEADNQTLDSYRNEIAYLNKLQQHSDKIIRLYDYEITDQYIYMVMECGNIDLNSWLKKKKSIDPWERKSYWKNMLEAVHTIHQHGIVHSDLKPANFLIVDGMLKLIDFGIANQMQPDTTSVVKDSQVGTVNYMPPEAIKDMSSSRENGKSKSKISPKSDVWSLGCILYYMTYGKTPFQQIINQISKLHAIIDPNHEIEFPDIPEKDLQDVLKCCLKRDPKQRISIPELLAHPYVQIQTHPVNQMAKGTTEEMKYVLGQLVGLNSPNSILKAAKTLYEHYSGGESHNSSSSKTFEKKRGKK
# [15] = system: T6, Receptor-type tyrosine-protein kinase FLT3 (Homo sapiens), P36888 [D835Y]; details: at 1 µM
# T6 sequence (whole entry): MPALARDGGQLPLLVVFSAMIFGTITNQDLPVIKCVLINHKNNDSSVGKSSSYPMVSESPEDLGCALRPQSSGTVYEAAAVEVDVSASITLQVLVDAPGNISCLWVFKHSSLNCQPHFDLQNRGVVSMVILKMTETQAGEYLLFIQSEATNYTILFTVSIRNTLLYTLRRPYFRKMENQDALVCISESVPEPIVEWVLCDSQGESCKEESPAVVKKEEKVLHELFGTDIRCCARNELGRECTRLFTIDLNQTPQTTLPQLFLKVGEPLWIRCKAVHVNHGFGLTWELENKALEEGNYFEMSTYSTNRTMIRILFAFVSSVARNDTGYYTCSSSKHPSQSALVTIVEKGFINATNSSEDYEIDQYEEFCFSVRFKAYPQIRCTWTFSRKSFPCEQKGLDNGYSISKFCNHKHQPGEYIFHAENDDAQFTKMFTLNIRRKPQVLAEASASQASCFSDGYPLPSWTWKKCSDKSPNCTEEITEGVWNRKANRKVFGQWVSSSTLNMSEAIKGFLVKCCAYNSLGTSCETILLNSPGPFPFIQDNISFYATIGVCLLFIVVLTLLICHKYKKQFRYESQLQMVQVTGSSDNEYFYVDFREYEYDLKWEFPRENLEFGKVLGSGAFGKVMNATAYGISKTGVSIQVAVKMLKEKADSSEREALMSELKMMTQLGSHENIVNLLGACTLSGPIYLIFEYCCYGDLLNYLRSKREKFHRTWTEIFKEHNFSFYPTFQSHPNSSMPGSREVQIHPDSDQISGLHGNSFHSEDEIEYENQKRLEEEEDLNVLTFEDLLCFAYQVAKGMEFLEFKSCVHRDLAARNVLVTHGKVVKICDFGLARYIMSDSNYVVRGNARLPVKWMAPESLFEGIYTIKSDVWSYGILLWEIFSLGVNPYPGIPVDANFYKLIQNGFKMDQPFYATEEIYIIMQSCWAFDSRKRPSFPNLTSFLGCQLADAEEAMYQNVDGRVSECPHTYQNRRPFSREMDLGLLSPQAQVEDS
# [16] = molecular target: Vascular endothelial growth factor receptor 3 (Homo sapiens) (UniProt P35916); details: at 0.1 µM
# Sequence of Vascular endothelial growth factor receptor 3 (Homo sapiens) (P35916 whole entry): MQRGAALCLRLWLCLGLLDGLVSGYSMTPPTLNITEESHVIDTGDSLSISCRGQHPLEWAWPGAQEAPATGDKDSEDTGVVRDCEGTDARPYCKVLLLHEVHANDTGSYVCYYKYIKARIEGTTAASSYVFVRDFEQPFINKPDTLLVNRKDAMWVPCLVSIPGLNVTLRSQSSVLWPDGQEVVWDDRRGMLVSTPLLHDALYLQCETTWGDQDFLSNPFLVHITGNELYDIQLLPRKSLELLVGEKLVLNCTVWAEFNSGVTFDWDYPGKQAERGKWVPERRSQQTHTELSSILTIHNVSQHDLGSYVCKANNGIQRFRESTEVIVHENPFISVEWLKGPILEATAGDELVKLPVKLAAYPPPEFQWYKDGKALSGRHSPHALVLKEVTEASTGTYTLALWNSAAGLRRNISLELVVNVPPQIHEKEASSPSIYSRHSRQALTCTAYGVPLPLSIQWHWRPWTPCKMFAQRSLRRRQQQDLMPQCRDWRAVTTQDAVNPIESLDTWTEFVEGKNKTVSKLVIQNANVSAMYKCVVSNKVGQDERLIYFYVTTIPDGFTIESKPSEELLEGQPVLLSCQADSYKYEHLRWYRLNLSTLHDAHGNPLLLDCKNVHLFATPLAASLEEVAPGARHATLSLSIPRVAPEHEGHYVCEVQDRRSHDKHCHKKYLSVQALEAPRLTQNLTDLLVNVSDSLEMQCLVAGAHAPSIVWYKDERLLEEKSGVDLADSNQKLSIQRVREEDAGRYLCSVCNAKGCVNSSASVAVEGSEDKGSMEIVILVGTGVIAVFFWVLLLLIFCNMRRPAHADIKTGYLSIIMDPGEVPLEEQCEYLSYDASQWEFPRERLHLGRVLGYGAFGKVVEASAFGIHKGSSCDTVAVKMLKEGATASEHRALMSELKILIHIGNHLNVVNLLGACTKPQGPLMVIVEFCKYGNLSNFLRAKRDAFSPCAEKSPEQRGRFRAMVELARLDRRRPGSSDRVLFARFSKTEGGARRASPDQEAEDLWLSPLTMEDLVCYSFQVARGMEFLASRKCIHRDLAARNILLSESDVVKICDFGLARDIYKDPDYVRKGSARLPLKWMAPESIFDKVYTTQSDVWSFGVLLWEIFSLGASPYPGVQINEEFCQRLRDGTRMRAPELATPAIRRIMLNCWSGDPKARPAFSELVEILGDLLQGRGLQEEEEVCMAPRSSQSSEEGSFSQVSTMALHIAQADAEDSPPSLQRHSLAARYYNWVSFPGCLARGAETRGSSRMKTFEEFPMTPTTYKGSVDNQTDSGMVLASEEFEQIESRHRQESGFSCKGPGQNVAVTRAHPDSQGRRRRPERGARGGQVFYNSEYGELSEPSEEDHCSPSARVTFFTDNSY
# [17] = molecular target: Vascular endothelial growth factor receptor 3 (Homo sapiens) (UniProt P35916); details: at 1 µM
# [18] = molecular target: Macrophage colony-stimulating factor 1 receptor (Homo sapiens) (UniProt P07333); details: at 0.1 µM
# Sequence of Macrophage colony-stimulating factor 1 receptor (Homo sapiens) (P07333 whole entry): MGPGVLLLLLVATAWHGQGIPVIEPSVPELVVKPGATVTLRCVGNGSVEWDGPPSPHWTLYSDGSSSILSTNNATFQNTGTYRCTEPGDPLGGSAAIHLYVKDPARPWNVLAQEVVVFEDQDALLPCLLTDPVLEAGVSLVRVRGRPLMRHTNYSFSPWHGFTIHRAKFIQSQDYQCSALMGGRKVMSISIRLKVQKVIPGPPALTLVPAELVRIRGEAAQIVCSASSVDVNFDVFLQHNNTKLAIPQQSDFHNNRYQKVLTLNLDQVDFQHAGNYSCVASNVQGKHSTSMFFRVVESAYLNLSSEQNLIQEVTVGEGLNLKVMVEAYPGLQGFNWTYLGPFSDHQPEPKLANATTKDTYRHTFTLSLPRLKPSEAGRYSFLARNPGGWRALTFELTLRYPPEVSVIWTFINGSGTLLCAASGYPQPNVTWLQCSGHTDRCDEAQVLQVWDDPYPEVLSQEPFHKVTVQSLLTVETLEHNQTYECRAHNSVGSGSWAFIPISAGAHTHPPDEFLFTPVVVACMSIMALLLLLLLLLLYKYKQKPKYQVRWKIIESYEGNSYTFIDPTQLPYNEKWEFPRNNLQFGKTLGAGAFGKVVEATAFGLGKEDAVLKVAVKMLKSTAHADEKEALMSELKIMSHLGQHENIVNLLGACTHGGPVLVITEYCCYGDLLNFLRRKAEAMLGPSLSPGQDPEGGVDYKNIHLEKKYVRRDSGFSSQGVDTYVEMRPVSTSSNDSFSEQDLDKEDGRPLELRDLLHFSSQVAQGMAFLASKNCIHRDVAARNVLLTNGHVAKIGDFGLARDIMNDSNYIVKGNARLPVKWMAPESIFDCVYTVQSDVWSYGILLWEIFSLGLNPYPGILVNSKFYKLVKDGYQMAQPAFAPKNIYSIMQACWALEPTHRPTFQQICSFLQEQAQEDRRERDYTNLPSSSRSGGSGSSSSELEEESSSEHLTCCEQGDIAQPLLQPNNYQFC
# [19] = molecular target: Macrophage colony-stimulating factor 1 receptor (Homo sapiens) (UniProt P07333); details: at 1 µM
# [20] = molecular target: Tyrosine-protein kinase Fyn (Homo sapiens) (UniProt P06241); details: at 0.1 µM
# Sequence of Tyrosine-protein kinase Fyn (Homo sapiens) (P06241 2-537 limits assumed): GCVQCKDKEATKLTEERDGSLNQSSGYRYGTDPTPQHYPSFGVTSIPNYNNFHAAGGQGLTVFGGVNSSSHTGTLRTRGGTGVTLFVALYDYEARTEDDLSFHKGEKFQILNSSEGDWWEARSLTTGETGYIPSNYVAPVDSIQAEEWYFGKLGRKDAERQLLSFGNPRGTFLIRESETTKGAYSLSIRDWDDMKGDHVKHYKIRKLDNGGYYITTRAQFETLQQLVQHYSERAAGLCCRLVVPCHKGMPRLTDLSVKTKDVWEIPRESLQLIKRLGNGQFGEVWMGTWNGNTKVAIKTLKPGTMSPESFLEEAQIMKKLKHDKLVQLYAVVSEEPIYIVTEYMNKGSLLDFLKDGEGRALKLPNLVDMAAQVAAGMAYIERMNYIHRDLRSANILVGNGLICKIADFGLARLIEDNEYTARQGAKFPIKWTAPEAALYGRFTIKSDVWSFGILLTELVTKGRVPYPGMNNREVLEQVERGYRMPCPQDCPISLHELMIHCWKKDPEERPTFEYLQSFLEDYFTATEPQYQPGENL
structure (smiles),measurement,setting,value
c1ccc(COc2ccc(Nc3ncnc4ccc(-c5ccco5)cc34)cc2)cc1,inhibition,[1],3.49%
same,inhibition,[2],0.6%
same,inhibition,[3],1.07%
same,inhibition,[4],1.15%
same,inhibition,[5],0.92%
same,inhibition,[6],-0.18%
same,inhibition,[7],-0.36%
same,inhibition,[8],-0.99%
same,inhibition,[9],1.84%
same,inhibition,[10],1.17%
same,inhibition,[11],5.01%
same,inhibition,[12],1.78%
same,inhibition,[13],0.52%
same,inhibition,[14],5.13%
same,inhibition,[15],-0.59%
same,inhibition,[16],1.83%
same,inhibition,[17],0.93%
same,inhibition,[18],-2.64%
same,inhibition,[19],0.74%
same,inhibition,[20],0.27%

# — ChEMBL document CHEMBL1961873, “Compounds: GSK PKIS; Assays: Nanosyn kinase panel” (2012)
